An excerpt weighted towards active compounds, which were near 3.8% of everything screened.
Jurkat NFkB inh: lowers PMA/ionomycin-induced NF-kB signal in Jurkat cells. PMA/ionomycin-induced NF-kB luciferase reporter, luminescence. inhibition, % at 4 µM. 0.53% of 330,000 active; in the data active means inhibition above about 50%
Mdm2 MdmX PPI: human Mdm2/MdmX binding inhibition; SaOS-2 split-luciferase Mdm2/MdmX complementation, luminescence; AID 485346; 3% of 330,000 active; inhibition, % at 8 µM;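 active means inhibition of at least 50% at 8 µM in the primary screen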
Beta cell apopt: beta cell apoptosis inhibition | INS-1E cytokine-induced death, ATP luminescence, 48 h; percent of positive-control rescue, neutral wells zero | protection from apoptosis, % (no concentration beside the values) | 0.8% of 300,000 active;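 active means Every replicate reaches about 75%, or at least half do and their mean reaches it too, limit read from the data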;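 further: 0% = cytokine-treated negative control wells and 100% = positive control rescue; higher means more ATP so stronger rescue from cytokine killing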
Bfl-1 A1 inh: inhibitors of the anti-apoptotic protein A1, read as caspase activation. MEF A1-2A-BIM cells, Caspase-Glo 3/7 luminescence, 3 h; percent of clofoctol response, vehicle zero. caspase activation, % (concentration not given with the values). 0.066% of 330,000 active;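 active means over half of replicate activation scores above 10%, or exactly half above 10 with the replicate mean above 10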
NTR1 ag: agonists of human neurotensin receptor NTR1 | P30989 | NTR1-U2OS beta-arrestin-GFP spot imaging, agonist mode | activation, % at 20 µM | 0.17% of 330,000 active;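 active means activation at or above 40% of the spot to cytoplasm intensity ratio, with at least 20 cells analyzed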;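 further: 0% = DMSO without peptide and 100% = 100 nM NTR1 peptide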
Target sequence (P30989 whole entry, looked up): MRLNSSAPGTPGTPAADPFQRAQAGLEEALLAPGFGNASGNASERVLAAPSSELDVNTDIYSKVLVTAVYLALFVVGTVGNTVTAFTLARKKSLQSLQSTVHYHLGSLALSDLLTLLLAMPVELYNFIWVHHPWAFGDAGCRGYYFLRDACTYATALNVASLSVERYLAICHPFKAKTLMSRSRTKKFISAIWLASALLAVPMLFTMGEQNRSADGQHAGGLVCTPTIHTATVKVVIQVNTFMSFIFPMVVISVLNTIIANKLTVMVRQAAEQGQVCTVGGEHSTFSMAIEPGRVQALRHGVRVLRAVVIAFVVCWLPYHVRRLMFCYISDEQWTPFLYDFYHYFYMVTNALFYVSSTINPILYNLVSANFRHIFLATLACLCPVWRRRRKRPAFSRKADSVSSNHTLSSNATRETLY
697 NFkB inh: inhibitors of the PMA/ionomycin-induced NF-kB reporter in 697 B cells | AID 435022 | 0.33% of 330,000 active | inhibition, % at 4 µM | 697 B-cell NF-kB luciferase reporter, 16 h; in the data active means inhibition above about 35%
Mdm2 MdmX conf: human Mdm2/MdmX binding inhibition, confirmed; 55% of 10,000 active; shares compounds with Mdm2 MdmX PPI; inhibition, % at 8 µM; luminescent assay; in the data active means inhibition above about 40%
Full FLuc ctr: inhibits full-length luciferase, flagging false Mdm2/MdmX hits. shares compounds with Mdm2 MdmX PPI. SaOS-2 full-length luciferase counterscreen, luminescence. inhibition, % at 8 µM. 77% of 6,200 active. AID 504607;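 active means mean inhibition at 8 µM reaching about 37%, which flags the compound as non-specific, limit read from the data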;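 further: p53-null SaOS-2 cells with luciferase driven by a doxycycline-inducible promoter; compound on cells about two nights before reading with doxycycline added after day one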
Numbers without * were called inactive; nt = no result given.

SMILES | Jurkat NFkB inh | Mdm2 MdmX PPI | Beta cell apopt | Bfl-1 A1 inh | NTR1 ag | 697 NFkB inh | Mdm2 MdmX conf | others
COc1ccc2c(c1)CC/C(=C\Nc1ccc3c(c1)OCO3)C2=O | -63.2 | -90.1 | 3.5 | -2.9 | 4.0 | -30.1 | nt
CCOc1ccc(NC(=O)CN(C)C(=O)c2ccccc2SCc2c(C)noc2C)cc1OCC | 10.9 | -0.6 | 2.6 | -0.5 | 0.9 | 7.5 | nt
Cc1cccc2c1-c1sc(C(=O)N3CCCCC3)cc1CO2 | -104.1 | -148.8 | 2.5 | -0.3 | -3.4 | -67.4 | nt
Cc1ccc(C)c(S(=O)(=O)N=Nc2c(O)[nH]c3ccccc23)c1 | 2.4 | -3.9 | -0.3 | 0.1 | -0.4 | 5.1 | nt
CC[C@H](C)[C@@H](CNC)NC[C@@H](Cc1ccc(O)cc1)NCC(C)(C)C | 1.3 | 38.8 | -0.4 | -0.3 | -3.5 | 10.3 | nt
CC(=O)NC1=C(Nc2ccc(N(C)C)cc2)C(=O)c2ccccc2C1=O | -128.3 | 69.9* | -0.1 | -1.0 | 3.5 | -185.3 | 45.3* | Full FLuc ctr=114.8*
COc1ccc(NS(=O)(=O)c2ccc3oc(SC)nc3c2)cc1 | 18.3 | 0.0 | 1.9 | 0.3 | 0.7 | 0.2 | nt
CCN(CC)S(=O)(=O)c1cccc(C(=O)N/N=C/c2cccc(O)c2O)c1 | 5.5 | 59.5* | 42.3 | -1.9 | 1.6 | -48.4 | 65.7* | Full FLuc ctr=38.6*
COc1cc(/C=N/NC(=O)c2ccc(COc3cc(C)ccc3C(C)C)cc2)cc(OC)c1O | 2.6 | 27.5 | 28.2 | -0.5 | 7.0 | -143.6 | nt
COc1ccc(C(=O)Nc2ccc(NC(=O)c3ccccn3)cn2)cc1 | -39.4 | -17.0 | nt | nt | -1.2 | -5.8 | nt
C=CCNc1nc(-c2cccc(OC)c2O)nc2ccccc12 | -18.5 | 9.1 | 8.4 | 0.3 | 6.2 | 15.1 | nt
CC(=O)N1CCc2cc(Br)cc(S(=O)(=O)NCCCN(C)Cc3ccccc3)c21 | -32.8 | 16.0 | nt | -0.2 | 0.5 | -11.0 | nt
O=C(C[C@H]1C/C=C\CC[C@@H](Cc2ccc(F)cc2)C(=O)OCCNC1=O)NCCO | -8.1 | 17.9 | -8.9 | 0.4 | -2.0 | 6.4 | nt
O=C(NC1CCCC1)c1cc2nc(-c3ccccc3)cc(-c3ccccc3)n2n1 | 1.6 | 54.9* | 22.0 | 0.0 | 6.2 | 27.8 | 14.7
N#Cc1ccc(C(=O)OCC(=O)N2CCCC2)cc1 | -0.8 | 7.7 | -7.4 | 0.6 | -0.8 | 7.3 | nt
Cc1[nH]n(-c2ccccc2)c(=O)c1/C=N/NC(=O)c1ccc(O)cc1O | -26.6 | -18.1 | nt | -5.7 | -1.1 | -8.8 | nt
COCCN=C1N[C@@H](c2cccc(C(F)(F)F)c2)C(C(=O)OC)=C(C)N1Cc1ccccc1 | 11.9 | 44.8 | 4.6 | -0.5 | 18.1 | -1.4 | nt
CCCCC(=O)Nc1ccc2c3c(cccc13)C(=O)N2CC | 4.0 | 55.1* | -5.2 | -1.5 | 0.2 | 34.3 | 36.8 | Full FLuc ctr=59.3*
CC1CCN(C(=O)CCC(=O)Nc2nnc(C(F)(F)F)s2)CC1 | -15.2 | -9.7 | -0.9 | 0.3 | -1.3 | -64.5 | nt
CCOC(=O)C1=C(C)N=c2s/c(=C\c3ccc(O)c([N+](=O)[O-])c3)c(=O)n2C1c1ccccc1OC (centres undefined) | 3.9 | 13.0 | 31.1 | -0.6 | 9.4 | 2.5 | nt
Cc1cccc(CN2C(=O)/C(=C\c3ccc(C(=O)NCCN4CCOCC4)cc3)Sc3ccccc32)c1 | -10.3 | 80.5* | 2.6 | -0.1 | 18.1 | -7.1 | 61.1* | Full FLuc ctr=76.2*
O=c1c2ccccc2nc(/C=C/c2cc(Br)ccc2O)n1CCO | 15.0 | 64.9* | -6.9 | 0.3 | 2.6 | 22.5 | 56.6* | Full FLuc ctr=32.4
Cc1ncc(CO)c2c1Oc1nc(-c3ccccc3)nc(SCC(=O)Nc3cccc(O)c3)c1C2 | 5.6 | 51.4* | 3.2 | -0.6 | 17.6 | 19.6 | -2.5
N=c1n(Cc2ccccc2)c2ccccc2n1Cc1ccccc1 | -12.9 | 44.2 | 12.8 | 0.1 | -0.4 | -47.4 | nt
c1cc2c3c(cccc3c1)NC1(CCC3(CC1)Nc1cccc4cccc(c14)N3)N2 | 20.6 | 72.2* | 27.3 | 0.1 | 12.3 | -43.3 | 20.6
SMILES | Jurkat NFkB inh | Mdm2 MdmX PPI | Beta cell apopt | Bfl-1 A1 inh | NTR1 ag | 697 NFkB inh | Mdm2 MdmX conf | others
COc1ccccc1C(=O)Nc1nc2ccc(S(C)(=O)=O)cc2s1 | -49.6 | 53.4* | 6.7 | -1.3 | 1.0 | -6.7 | -6.2
COc1cccc(OC)c1C(=O)Nc1ccccc1C(=O)N1CCCCCC1 | 4.5 | -0.9 | -10.7 | 0.1 | 1.2 | -5.7 | nt
CCOC(=O)c1ccccc1NC(=O)CN1C(=O)NC(C)(CCc2ccccc2)C1=O (centres undefined) | -1.4 | -19.6 | 3.3 | 0.3 | 2.3 | -2.4 | nt
COc1ccccc1C(NC(C)=O)c1cc(Cl)c2cccnc2c1O (centres undefined) | 3.4 | 66.8* | 94.0* | -0.5 | 6.1 | -13.0 | 60.6* | Full FLuc ctr=31.2
CCN(CC(=O)Nc1ccc(OC)cc1)C(=O)c1cc(-c2cccs2)nn1-c1ccccc1 | 13.2 | 60.4* | 4.1 | 0.4 | 3.6 | 32.6 | 55.0* | Full FLuc ctr=90.4*
COc1ccc(OC)c(C(C[N+](=O)[O-])c2c(C)cc3ccccn23)c1 (centres undefined) | 17.3 | 68.1* | 1.3 | -0.6 | 50.4* | -8.9 | 49.5* | Full FLuc ctr=11.4
COCCCN(Cc1cccs1)S(=O)(=O)c1c[nH]c(C(=O)OC)c1 | -3.0 | 17.8 | -2.8 | -0.7 | 1.8 | -14.5 | nt
CC1CCN(C(=O)c2ccc(S(=O)(=O)Cc3cccc(F)c3)c([N+](=O)[O-])c2)CC1 | 19.4 | 55.8* | nt | 0.3 | 0.6 | 11.6 | 49.5* | Full FLuc ctr=71.7*
CN1C(=O)C(O)(CC(=O)/C=C\c2ccc3c(c2)OCO3)c2ccccc21 (centres undefined) | 11.5 | 55.3* | -3.8 | -0.4 | 3.1 | -8.6 | -2.5
CC(C)=CCc1c(O)cc(O)c2c1OC(c1ccc(O)cc1)CC2=O (centres undefined) | -7.0 | 11.2 | -0.2 | -0.7 | 6.3 | 14.2 | nt
Cc1ccc(CNC(=O)CN(c2ccc(C)cc2)S(=O)(=O)c2c(C)nn(C)c2C)cc1 | 4.3 | 53.4* | 12.2 | 0.2 | -1.2 | 5.0 | 51.5* | Full FLuc ctr=63.2*

Screens as filed in PubChem.
